# High-throughput results: PubChem BioAssay, National Center for Advancing Translational Sciences (NCATS)
# RECQ1 inh-1 – RECQ1 (human) helicase inhibition; P46063; RECQ1 DNA unwinding, red fluorescence kinetic read; Potency, µM (top dose mostly 57.3 µM), without a hit: top-dose activity, negative = inhibition, usual class: inhibitors; hit rate 0.54% among 240,000;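 further: plate controls were vehicle for no effect and no enzyme for full effect; nearly all actives have a fitted effect of over 30% in size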
# Target sequence (P46063 whole entry, looked up): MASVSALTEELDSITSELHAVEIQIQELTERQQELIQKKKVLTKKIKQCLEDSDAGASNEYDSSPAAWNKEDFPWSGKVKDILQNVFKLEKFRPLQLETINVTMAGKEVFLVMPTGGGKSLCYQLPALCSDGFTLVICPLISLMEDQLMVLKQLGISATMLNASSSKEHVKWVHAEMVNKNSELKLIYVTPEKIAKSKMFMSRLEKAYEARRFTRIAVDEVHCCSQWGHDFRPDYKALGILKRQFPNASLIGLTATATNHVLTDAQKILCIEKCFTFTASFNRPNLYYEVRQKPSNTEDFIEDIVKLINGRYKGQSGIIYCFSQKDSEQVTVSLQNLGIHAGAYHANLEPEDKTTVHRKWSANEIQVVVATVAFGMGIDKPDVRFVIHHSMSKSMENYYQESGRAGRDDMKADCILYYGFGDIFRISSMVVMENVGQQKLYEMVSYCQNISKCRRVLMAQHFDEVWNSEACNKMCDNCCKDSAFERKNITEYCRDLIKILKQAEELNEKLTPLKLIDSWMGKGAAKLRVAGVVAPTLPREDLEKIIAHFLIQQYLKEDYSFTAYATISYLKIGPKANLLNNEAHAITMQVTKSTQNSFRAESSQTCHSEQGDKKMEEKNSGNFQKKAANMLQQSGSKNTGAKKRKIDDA
#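 RECQ1T1 50 nM; forked duplex (20 bp + 30-nt ss tails) 200 nM, ATP 2 mM final; pH 8.0, 2 mM MgCl2, 2.5 ug/ml poly(dI-dC); 15 min compound preincubation; discontinuous kinetic read over 2 h at RT.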
# JMJD2E inh – inhibitors of human JMJD2E histone demethylase; B2RXH2; JMJD2E catalytic domain, FDH-coupled NADH fluorescence (FDH is formaldehyde dehydrogenase); Potency, µM (highest dose often 57.1 µM), for inactives: at the highest dose activity change, negative = inhibition, usual class: inhibitors; hit rate 1.6% among 230,000; AID 2147; active means well fitted inhibition curve with a large enough effect, not every such curve was filed as active; inconclusive means small, poorly fitted or top-dose-only effect, or another doubt; inactive means no such curve, though single readings can be large or run the other way;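 further: 0% = wells with enzyme and -100% = buffer wells without enzyme; nearly all actives have a fitted effect of over 50% in size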
# L3MBTL1 inh – blocks human L3MBTL1 | hit rate 0.66% among 230,000 | Potency, µM (top dose mostly 57.1 µM), for the others: at the highest dose activity, negative = inhibition, hits mostly inhibitors | Q9Y468 | AlphaScreen L3MBTL1–H3K9me1 peptide binding; further: nearly all actives have a fitted effect of over 60% in size
#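 L3MBTL1 (50 nM) pre-complexed 30 min with biotinylated H3(1-15)K9me1 peptide (75 nM), then compounds added for 30 min at room temperature; AlphaScreen streptavidin donor/nickel chelate acceptor beads (10 ug/mL final) read after 30 min dark incubation.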
# APE1 inh – APE1 (human) endonuclease inhibition | hit rate 0.35% among 350,000 | AID 2517 | Potency, µM (series often up to 65.8 µM), inactives show top-dose activity change, negative = inhibition, usual class: inhibitors | recombinant APE1, TAMRA/BHQ-2 abasic DNA cleavage fluorescence | P27695;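 further: plate controls were vehicle for no effect and reference inhibitor for full effect; nearly all actives have a fitted effect of over 55% in size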
#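 Readout is kinetic fluorescence (ex 525, em 598 nm) from cleavage of 50 nM TAMRA/BHQ-2 THF abasic duplex by 0.75 nM APE1, compound added 15 min beforehand at RT.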
# TDP1 block – TDP1 (human) enzyme inhibition; Q9NUW8; hit rate 0.28% among 350,000; AID 485290; Potency, µM (doses to about 130 µM), for inactives: top-dose activity change, negative = inhibition, most hits filed as inhibitors; recombinant TDP1, AlphaScreen DNA substrate cleavage; further: nearly all actives have a fitted effect of over 40% in size
#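 Tdp1 1 nM final; 15 min RT w/ cpd; substrate 15 nM, 5 min; beads 10 ug/ml, 10 min; AlphaScreen read. Neg ctrl: no enzyme.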
# BLM inh – blocks DNA unwinding by human BLM helicase | P54132 | recombinant BLM DNA unwinding, fluorescence dequenching | Potency, µM (highest dose often 56.1 µM), for the others: at the top dose activity change, negative = inhibition, most hits filed as inhibitors | hit rate 0.2% among 350,000;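 further: plate controls were vehicle for no effect and no enzyme for full effect; nearly all actives have a fitted effect of over 35% in size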
# RECQ1 conf – confirmation of human RECQ1 helicase inhibitors; shares compounds with RECQ1 inh-1; RECQ1 helicase DNA unwinding, fluorescence; Potency, µM (titrated, usually from 229 µM), for inactives: at the top dose activity change, negative = inhibition, actives largely listed as inhibitors; hit rate 28% among 610; AID 2708; further: nearly all actives have a fitted effect of over 45% in size
# ADP FP counter – ADP displacement flagged in RECQ1 inhibitor counter-screen; shares compounds with RECQ1 inh-1; ADP fluorescence polarization displacement counterscreen; Potency, µM (doses to about 228 µM), for the others: at the highest dose activity change, negative = inhibition, most hits filed as inhibitors; hit rate 27% among 530; further: nearly all actives have a fitted effect of over 45% in size
# RECQ1 inh-2 – RECQ1 helicase inhibition confirmed, round 2. AID 504841. shares compounds with RECQ1 inh-1. recombinant RECQ1 DNA unwinding, red fluorescence. Potency, µM (top dose mostly 119 µM), for inactives: at the top dose activity, negative = inhibition, hits mostly inhibitors. hit rate 15% among 1,100; further: nearly all actives have a fitted effect of over 50% in size
# An asterisk follows results filed as active; i = inactive; ? = inconclusive; . = no result given; [ ] = another dose, or the depositor's remark. The sample as a whole holds a higher share of hits than the screen did. Unless noted, the call rests on the fitted dose curve; in most records, active means well fitted curve in the direction sought with a large enough effect; inconclusive means small, poorly fitted or top-dose-only effect, or another doubt; inactive means no such curve, though single readings can be large; an effect the other way counts as inactive or inconclusive. Unless noted, on the % scale 0 is the no-effect control and ±100 the full control effect; potency means the concentration at half of the fitted maximal effect.
SMILES,RECQ1 inh-1,JMJD2E inh,L3MBTL1 inh,APE1 inh,TDP1 block,BLM inh,RECQ1 conf,RECQ1 inh-2,others
O=C(O)c1ccc2c(c1)ncn2-c1ccc(F)c(F)c1,.,.,.,.,4.5%,0.0%,.,.,
COc1ccc(NC(=O)c2ccc(CNS(=O)(=O)c3cccc(OC)c3)cc2)cc1,35.5µM*,-2.1%,.,-5.0%,3.4%,-3.6%,.,0.3%,
O=[N+]([O-])c1ccc(-c2cnc(SCc3ccccc3Cl)[nH]2)cc1,?,-26.7%,-24.9%,-6.5%,5.9%,-11.1%,.,-24.8%,
COc1cc(NC(=O)CC(C)S(=O)(=O)c2ccc3c(c2)CCN3C(C)=O)cc(OC)c1OC (stereo not given),.,.,.,.,11.3%,-1.6%,.,.,
Cc1nn(-c2cccc(Cl)c2)c2nc(-c3ccco3)cc(C(=O)O)c12,-26.3%,?,.,-4.4%,-7.9%,5.0%,.,.,
Nc1cccc2c(=O)[nH][nH]c(=O)c12,-11.4%,.,.,-0.4%,8.7%,.,.,.,
CCC(=Nc1ccc(N)cc1)C1=C(O)C(C(=O)OC)C(C)(C)CC1=O (stereo not given),?,8.91µM*,28.2µM*,?,5.9%,?,.,-5.5%,
CCCC(O)c1nc2ccccc2n1CCCOc1ccc(Cl)cc1 (stereo not given),.,.,.,.,8.6%,-4.8%,.,.,
CCOC(=O)c1ccc(OC(=O)c2cn(-c3ccc(C)cc3)c(=O)c3ccccc23)cc1,.,.,.,.,-1.1%,-3.3%,.,.,
O=C1C=C(O)C(n2cncn2)C(c2ccc3c(c2)OCO3)C1 (stereo not given),?,-7.5%,2.6%,-8.0%,4.8%,-6.2%,.,-19.9%,
COc1ccc(-c2csc(N3CCN(c4cc(C)nc5ccccc45)CC3)n2)cc1OC,14.1µM*,?,?,?,5.4%,-4.6%,-3.1%[114 µM],-11.5%,ADP FP counter=?
O=C1Nc2ccccc2SC(c2ccccc2)C1O (stereo not given),31.6µM*,?,.,?,?,-7.6%,.,?,
CCOc1ccc(NS(=O)(=O)c2ccc(NS(=O)(=O)c3ccccc3)cc2)cc1,i,1.9%,.,-6.8%,6.6%,-0.7%,.,.,
COc1ccc(N(C)S(=O)(=O)c2ccc3c(c2)CCN3C(=O)CCC(=O)O)cc1,.,.,.,.,4.6%,0.5%,.,.,
CC(C)(C)OC(=O)C[C@H]1C/C=C\C[C@@H](CC(=O)NCCO)C(=O)N[C@H](C(C)(C)C)COC1=O,.,.,5.5%,12.6%,-0.3%,.,.,.,
O=C1CCc2cc(S(=O)(=O)Nc3cccc(F)c3)ccc2N1,.,.,.,.,-3.1%,.,.,.,
CC1=NOC(=O)/C1=C/c1ccc(O)c(Br)c1,.,.,.,23.1%,.,-0.3%,.,.,
Cc1ccc(/C=C/C(=O)c2nc3ccccc3[nH]2)cc1,10µM*,4.6%,-7.3%,-5.7%,2.0%,-21.1%,2.0%[114 µM],-28.5%,ADP FP counter=-14.3%[91.9 µM]
COC1=C(Nc2ccc(C)cc2)C(=O)c2ccccc2C1=O,?,14.1µM*,15.8µM*,?,10.6%,-6.6%,.,-13.6%,
COc1ccc(-n2c(O)c(/C=N/NS(=O)(=O)c3cc(C)ccc3C)c3ccccc3c2=O)cc1OC,14.1µM*,?,-13.1%,?,9.1%,-16.5%,.,50.1µM*,
COC(=O)c1cc2ccsc2n1Cc1nc(-c2ccc(OC)cc2)oc1C,31.6µM*,?,-7.1%,-1.6%,1.0%,-3.8%,.,-22.7%,
Cc1ccc(/C=C/C(=O)Nc2nc3ccccc3[nH]2)cc1,-4.9%,-23.7%,2.7%,-6.8%,0.0%,-5.9%,.,.,
Cc1cc(C(=O)COC(=O)CNC(=O)c2ccco2)c(C)n1Cc1ccco1,?,-1.9%,-7.3%,?,7.9%,-16.7%,.,-5.8%,
COC(=O)c1c(C(=O)OC)c2cccc3cc(-c4ccccc4)c4ccc1c4n32,3.98µM*,2.51µM*,.,-6.4%,11.8%,-12.6%,.,?,
COCCN(C(=O)COC(=O)Cc1cccc2ccccc12)c1c(N)n(Cc2ccccc2)c(=O)[nH]c1=O,.,.,.,8.6%,0.9%,-3.4%,.,.,
SMILES,RECQ1 inh-1,JMJD2E inh,L3MBTL1 inh,APE1 inh,TDP1 block,BLM inh,RECQ1 conf,RECQ1 inh-2,others
CCN1/C(=C/C=C/C=C/C=C/c2sc3ccccc3[n+]2CC)Sc2ccccc21,.,.,.,-31.0%,.,0.2%,.,.,
O=S(=O)(Nc1nc(-c2sccc2Cl)cs1)c1cc(Cl)ccc1Cl,?,-27.2%,-1.6%,-0.9%,7.9%,-14.4%,.,?,
COc1ccc(S(=O)(=O)/N=C2/NC(=O)/C(=C\c3ccco3)S2)cc1,-4.1%,0.0%,?,5.9%,1.2%,6.1%,.,.,
COc1cccc(-c2oc3ccc(C)cc3c(=O)c2O)c1,.,.,.,.,3.2%,-4.3%,.,.,
O=C(COC(=O)CCC(=O)c1ccc(Cl)cc1)NCc1ccco1,?,-7.2%,-90.0%,?,.,2.3%,.,?,
COc1ccc(N(C)C(=O)CCn2cnc3onc(-c4ccc(F)cc4)c3c2=O)c(OC)c1,.,.,.,.,-2.1%,-4.5%,.,.,
c1cc(-c2noc(CCC3CCCC3)n2)ccn1,?,5.9%,22.4%[11.4 µM],-4.2%,-6.6%,0.1%,.,-15.3%,
CCOC(=O)C1CCN(C(=O)c2ccc3c(c2)sc2nc(-c4ccccc4)cn23)CC1,.,.,.,.,0.0%,-0.2%,.,.,
CC(NC(=O)/C(=C/c1ccc2c(c1)OCO2)NC(=O)c1cccc([N+](=O)[O-])c1)C(=O)O (stereo not given),-5.5%,?,.,15.5%,7.5%,-3.7%,14.0%,.,ADP FP counter=-14.8%
COc1cccc(N2CCN(C(=O)CN3C(=O)COc4ccc(S(=O)(=O)N5CCC(C)CC5)cc43)CC2)c1,.,.,.,.,3.8%,-5.2%,.,.,
